# DT40 TDP1 no CPT: qHTS for Inhibitors of human tyrosyl-DNA phosphodiesterase 1 (TDP1): qHTS in cells in absence of CPT; Potency, µM (titrated, usually from 46.2 µM), for inactives: top-dose activity change, negative = growth inhibition, most hits filed as inhibitors; 420,000 tested, 15% active; DT40 Tdp1-/- hTDP1 cells, no CPT, ATP luminescence, 48 h; also: potency is read from the fitted curve at half-maximal effect; % is scaled to controls: 0 for no effect and ±100 for the full control effect; nearly all actives have a fitted effect of over 55% in size
#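 DT40 Tdp1-/-;hTDP1 cells, no CPT (DMSO vehicle only), 400 cells/well; compounds pin-transferred; ≥48 hr, 37 °C; CellTiter-Glo 30 min RT dark, luminescence read.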
# S-ASM inh: inhibitors of human secretory acid sphingomyelinase. AID 504937. Potency, µM (titrated, usually from 57.5 µM), without a hit: at the top dose activity change, negative = inhibition, hits mostly inhibitors. P17405. placental ASM, HMU-PC fluorogenic substrate, 60 min. 340,000 tested, 0.006% active; also: potency is read from the fitted curve at half-maximal effect
# Target sequence (P17405 47-631 limits assumed): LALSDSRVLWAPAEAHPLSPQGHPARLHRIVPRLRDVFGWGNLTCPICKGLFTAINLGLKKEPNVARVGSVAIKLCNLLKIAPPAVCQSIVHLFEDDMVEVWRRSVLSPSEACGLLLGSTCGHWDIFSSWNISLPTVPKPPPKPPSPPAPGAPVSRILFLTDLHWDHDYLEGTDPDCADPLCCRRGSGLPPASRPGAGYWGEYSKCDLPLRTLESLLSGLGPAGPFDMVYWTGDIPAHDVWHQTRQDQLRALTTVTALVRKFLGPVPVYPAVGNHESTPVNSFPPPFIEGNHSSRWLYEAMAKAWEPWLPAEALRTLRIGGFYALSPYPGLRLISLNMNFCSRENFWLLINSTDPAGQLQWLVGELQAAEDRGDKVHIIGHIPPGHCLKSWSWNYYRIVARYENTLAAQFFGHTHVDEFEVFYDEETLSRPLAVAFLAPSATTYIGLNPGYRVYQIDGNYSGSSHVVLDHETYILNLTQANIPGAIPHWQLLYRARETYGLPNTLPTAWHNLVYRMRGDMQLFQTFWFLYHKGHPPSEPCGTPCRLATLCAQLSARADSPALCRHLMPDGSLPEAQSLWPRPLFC
#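 Human placenta-derived ASM preincubated with compound 10 min at room temperature, then reacted with 9 uM (final) fluorogenic HMU-PC substrate for 60 min at 37 C. Stop solution raises pH to 10; fluorescence read at Ex 386/Em 447 nm.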
# DT40 TDP1 CPT: growth inhibition of DT40 Tdp1-/-;hTDP1 cells with camptothecin (screen for TDP1 inhibitors); chicken DT40 Tdp1-/-;hTDP1 cells + 20 nM CPT, ATP luminescence, 48 h; Potency, µM (titrated, usually from 46.2 µM), without a hit: at the highest dose activity change, negative = growth inhibition, usual class: inhibitors; 420,000 tested, 12% active; AID 686979; also: potency is read from the fitted curve at half-maximal effect; % is scaled to controls: 0 for no effect and ±100 for the full control effect; nearly all actives have a fitted effect of over 55% in size
#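 Chicken DT40 Tdp1-/- cells complemented with human TDP1, 400 cells/well, exposed to compounds plus 20 nM camptothecin for at least 48 h at 37 C; viability read as ATP content by CellTiter-Glo luminescence.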
# TGFb inhibitor: TGF-b pathway inhibition; HepG2 CAGA-GFP TGF-b/SMAD3 reporter, GFP fluorescence, 18 h; TGF-beta stimulated, 500 pg/mL final; Potency, µM (top dose mostly 46.1 µM), for inactives: at the top dose activity, negative = inhibition, usual class: inhibitors; 410,000 tested, 1.2% active; also: potency is read from the fitted curve at half-maximal effect; % is scaled to controls: 0 for no effect and ±100 for the full control effect; nearly all actives have a fitted effect of over 65% in size
#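 HEPG2 CAGA-GFP cells (1000/well, DMEM with 1% FBS) were pre-incubated 2 h at 37 degrees C, given compound by pin tool, then stimulated with TGF-beta at 500 pg/mL final for 18 h before per-cell GFP fluorescence imaging.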
# IL-1B inflam inh: inhibitors of inflammasome signaling (IL-1 beta secretion); THP-1 LPS/ATP IL-1B secretion, AlphaLISA, 16 h; active compounds read low; 360,000 tested, 4.7% active; activity change, % at 57.5 µM; in the data active = activity change below about -50%; inconclusive = mostly about -30% to -49%; also: % is scaled to controls: 0 for no effect and ±100 for the full control effect
#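 THP-1 cells pretreated 1 hr with compounds (up to 57.5 uM final), then stimulated with LPS (250 ng/mL final) plus ATP (1.25 mM final); secreted IL-1B measured by AlphaLISA after 16 hr, decreased signal indicating inhibition.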
# HepG2 tox: kills HepG2 cells in TGF-b inhibitor counter-screen; HepG2 CAGA-GFP viability, ATP luminescence, 18 h; Potency, µM (titrated, usually from 46.1 µM), inactives show top-dose activity change, negative = cytotoxicity, usual class: cytotoxic; 410,000 tested, 0.76% active; also: potency is read from the fitted curve at half-maximal effect
#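 CellTiter-Glo luminescence gave cytotoxicity after 18 hours at 37 degrees C. The cells were HepG2 CAGA-GFP in 1% FBS DMEM, stimulated with 500 pg/mL TGF-beta after compound addition. %Activity was normalised to no-cell wells (complete cell-killing) and DMSO (no toxicity), and curves were fitted and classified.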
# Active calls of the source: *; ? = inconclusive; . = no result given; [ ] = dose if it differs, or a comment. Shown are actives, neighbours in structure and some others; about 19% of the full set was active somewhere. Unless noted, calls follow the shape of the dose curve; as a rule, active = well fitted curve in the direction sought with a large enough effect; inconclusive = small, poorly fitted or top-dose-only effect, or another doubt; inactive = no such curve, though single readings can be large; an effect the other way counts as inactive or inconclusive.
SMILES,DT40 TDP1 no CPT,S-ASM inh,DT40 TDP1 CPT,TGFb inhibitor,IL-1B inflam inh,HepG2 tox
COC(=O)c1ccccc1NC(=O)c1nn(C)c2c1COc1ccccc1-2,-2%,.,-5%,-6%,.,-38%
CCOC(=O)CN1C(=O)C(C)(C)Oc2ccc(C(=O)Nc3ccccc3OC)cc21,23µM*,-2%,16µM*,-24%,36,1%
Cc1ccc(C)c(-c2csc(NC(=O)c3c(C)noc3C)n2)c1,?,-3%,?,-13%,62,-13%
CC(C)(C(=O)N1CCC1(C)C(=O)NC1Cc2ccccc2C1)c1ccccc1 (stereo not given),21µM*,.,16µM*,-22%,37,-25%
c1ccc2c(C3=NNC(=NC4CC4)SC3)c[nH]c2c1,?,3%,?,3%,-96*,8%
COc1ccccc1CNC(=O)C1(C)CCN1Cc1ccc(OC(F)(F)F)cc1 (stereo not given),?,.,16µM*,?,-10,-59%
CC(C)(C)NC(=O)C1CC(=O)N(CCc2ccc(F)cc2)C1 (stereo not given),-7%,2%,8%,1%,0,1%
Cc1cc(C(=O)Nc2ccccc2-c2nc(CNC(=O)c3cscn3)c(C)o2)c(C)o1,-19%,.,0%[9.04 µM],.,.,.
Cc1ccc(S(=O)(=O)NCC(c2ccco2)N2CCc3ccccc3C2)cc1 (stereo not given),?,1%,23µM*,-36%,2,-3%
CCN(CC)C(=O)CSc1nc2ccccc2c(=O)n1CC1CCCCC1,16µM*,-1%,23µM*,0%,-25,-24%
O=C(c1ccc(C(F)(F)F)cc1)C1CCCN(C(=O)c2cnccn2)C1 (stereo not given),?,-2%,?,1%,10,3%
O=C(Oc1ccccc1C(=O)Nc1ccccc1)c1ccc(Br)c([N+](=O)[O-])c1,?,-22%,-21%,?,-73*,-5%
N#C/C=C(/N)N1CCN(c2ccc(Cl)c(Cl)c2)CC1,16µM*,-14%,?,-10%,?,-13%
CN1OC[C@@H]2CN(Cc3cc(Cl)cc(Cl)c3)[C@H](c3cccc(-c4ccccc4)c3)C[C@@H]21,4%,-5%,-22%,-18%,-25,-23%
Cn1c(=O)oc2cc(S(=O)(=O)N3CCCC(C(=O)N4CCc5ccccc5C4)C3)ccc21 (stereo not given),15µM*,-1%,16µM*,?,-6,-10%
Cc1ccc(C(=O)COC(=O)c2cnccn2)cc1[N+](=O)[O-],-17%,3%,-17%,5%,-4,2%
CCc1nnc(NC(=O)CSc2nccn2Cc2ccc(Cl)cc2)s1,-29%,.,-27%,?,.,-18%
Cc1cc(C)cc(NC(=S)N2CCC(C(=O)c3ccc(F)cc3)CC2)c1,-4%,4%,-7%,8%,-10,3%
COc1ccccc1C=Cc1ccnc2ccccc12,?,78%,?,-4%,-93*,-28%
CS(=O)(=O)Nc1cccc(-c2nc(NCCN3CCOCC3)c3ccccc3n2)c1,?,.,-3%,.,.,.
CN(C)CCNC(=O)c1cccc2nc3c(ccc4ccccc43)nc12,4.6µM*,6%,5.8µM*,?,-101*,-67%
O=C(N/N=C/c1ccc2c(c1)OCO2)c1cc(-c2ccc(F)cc2)nc2ccccc12,9.2µM*,103%,15µM*,-3%,-1,1%
O=C(Nc1ccc(F)cc1)C(CCc1ccccc1)N1CCN(C(=O)c2ccco2)CC1 (stereo not given),?,.,?,.,3,.
Cc1cnc(NC(=O)Cc2ccccc2F)s1,21µM*,4%,7.3µM*,?,-14,7%
CCc1ccccc1NC(=O)Cn1c(=O)c2cccn2c2ccc(F)cc21,-20%,.,-7%,-16%,.,-14%
SMILES,DT40 TDP1 no CPT,S-ASM inh,DT40 TDP1 CPT,TGFb inhibitor,IL-1B inflam inh,HepG2 tox
COc1ccccc1C(=O)N1CCN(C(=O)c2oc3c(C)c(C)ccc3c2C)CC1,16µM*,.,?,-27%,-27,-31%
Nc1nonc1-n1nnc(C(=O)N/N=C/c2ccc(Cl)cc2Cl)c1CN1CCCC1,-7%,-28%,12%,0%,-2,-1%
COc1ccc(NS(=O)(=O)c2ccc3c(c2)NC(=O)CCS3)cc1Cl,18µM*,1%,21µM*,?,-1,-25%
CC(C)c1cc(C(=O)N2CCCC(N3CCN(c4ccc(F)cc4)CC3)C2)n(C)n1 (stereo not given),?,6%,16µM*,-3%,17,-15%
CN(C)CCN(Cc1ccccc1)c1nccc(N(C)C)c1C#N,-10%,3%,-15%,-4%,-7,-13%
Cc1ccc(C(=O)NCc2ccccc2)cc1NC(=O)c1nsc2ccccc12,16µM*,.,?,?,.,-33%
COC(=O)c1ccccc1C(=O)N1CCCC(CNC(=O)c2ccc(F)cc2)C1 (stereo not given),-3%,-2%,15%,-8%,16,-13%
Cc1cc(OCCCCCn2ccnc2)cc(C)c1Cl,13µM*,3%,?,?,-13,-45%
CCOc1ccc(OCCOCCN2CCCC2)cc1,-22%,6%,-20%,-3%,-3,13%
CCN1C(=O)C(CC(=O)Nc2ccc(OC)cc2)N(CCN2CCOCC2)C1=S (stereo not given),-20%,1%,-2%,0%,13,-41%
CCCCc1nn2c(=O)cc(COC(=O)c3cccc(OC)c3)nc2s1,-27%,.,?,-9%,.,-10%
CC(C)(C)OC(=O)N1CCC2(CC1)Oc1ccc(F)cc1C(=O)C21CC(c2ccccc2)=NO1 (stereo not given),?,-1%,23µM*,7%,?,-69%
Nc1cccc(-n2cccc2)c1,6%,-1%,7%,-2%,-19,5%

# From PubChem
